Test results from PubChem BioAssay (NCI).
“And” between values parts separate entries of the source, which are not always exact repeats. Identical values can stand only once. This is part of a sample that, as a whole, favours compounds with a hit. Of some 79,000 tested, about 15% had one in any assay. Values without a mark were called inactive. The source made the active and inactive calls. Cut-off read from the data, not from the text of the source: active = growth inhibition above about 70%; inactive = the rest.

Experiment: NCI Yeast Anticancer Drug Screen. Data for the mlh1 rad18 strain (AID 175)
Conditions: S. cerevisiae mlh1 rad18 strain growth inhibition; at 50.0 µM; active compounds read high
Summary of the method: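 Read-out is yeast growth inhibition, calculated against vehicle-only controls. The compound was applied to a strain engineered with DNA damage repair alterations.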

SMILES	growth inhibition
COc1ccc(C(=O)Nc2ccc(Cl)cc2)cc1	-23.3%
CC(=O)OC1COC(SC(=N)N)C(OC(C)=O)C1OC(C)=O (stereo not drawn)	22.6% and 29.1% and 4.55%
C=CCOC(=O)CCC(=O)N(CC)CC	-2.3%
N#CCC(=O)N/N=C(/CC1(O)C(=O)Nc2c(Cl)cc(Cl)cc21)c1ccccc1 (stereo not drawn)	75.2% (active)
CCCCOC(=O)c1cnc[nH]c1=O	8.65%
COC1OC2COC(c3ccccc3)OC2C(O)C1O (stereo not drawn)	-3.15% and -3.95% and 9.8%
N#Cc1ccccc1[N+](=O)[O-]	79.5% (active)
CCCCOC(=O)c1ccc(O)c(OC)c1	-11.2%
